Measured values published in PubChem BioAssay.
“And” between values parts separate entries of the source, which are not always exact repeats. Equal values may be shown once. A structure can be active in one record and inactive in another. The source made the active and inactive calls.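 Rule for the calls, unless noted: active = inhibition at or above 50% relative to wild type and mutant plate controls; inactive = inhibition below 50%.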

Legend:
[1] = inhibitors of TNFa-induced NFkB p65 translocation, primary screen, imaging, HUVEC, MLSMR starter and 10KST1 sets (AID 438;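 active = inhibition above 20% together with a positive visual image hit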;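 note: compound added about 3h40 before a 20 min TNFalpha stimulation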;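 for inhibition: signal is the nuclear over cytoplasmic p65 intensity ratio per well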); details: HUVEC TNFa-induced p65 nuclear translocation; cell count: measured here: nuclei count (cytotoxicity indicator), at 2.08 µM; inhibition: at 2 µM, stronger effect = higher value, 0% TNFa-plus-vehicle, 100% no-TNFa wells
[2] = inhibitors of mutant huntingtin aggregation, primary screen, imaging, exon1htt(103Q)mCFP cells, high-content imaging (AID 483;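 active = visual image review flags a hit and inhibition of aggregation exceeds 20%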;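 note: compound exposure lasted 3 days before fixation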;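 for nuclei count: percent of the per-plate median nuclei count of sample wells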); details: exon1htt(103Q)mCFP cell line, aggregate imaging, at 2 µM; inhibition of aggregation: stronger effect = higher value; nuclei count: measured here: cell count, toxicity
[3] = inhibitors of E-selectin induction by TNFa, primary screen, imaging, HUVEC, immunofluorescence, MLSMR starter and 10KST1 sets (AID 487;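 active = visually confirmed hit in the image check and inhibition above 20%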;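 for inhibition: signal is fraction of cell area covered by stained E-selectin grains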;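 for nuclei count: 100% = median nuclei count of all wells on the same plate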); details: HUVEC TNFalpha-induced E-selectin immunofluorescence imaging, at 2 µM; inhibition: stronger effect = higher value; nuclei count: measured here: cell number, toxicity
[4] = DUSP6 inhibitors restoring Erk phosphorylation by chemical complementation, primary imaging in DUSP6-transfected HeLa (AID 609;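 active = compounds giving at least 50% inhibition in the cell-based MKP-3 phosphatase rescue imaging test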;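 for inhibition: phospho-Erk level distribution per well compared with pooled transfected vehicle control wells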); details: HeLa MKP-3 transfected, phospho-Erk imaging KS statistic, at 10 µM, cells stimulated with TPA for 15 min
[5] = molecular target: Dual specificity protein phosphatase 6 (Homo sapiens) (UniProt Q16828); test: as above; details: HeLa MKP-3 transfected, phospho-Erk imaging KS statistic; at 10 µM; stronger effect = higher value; cells stimulated with TPA for 15 min
Chain of Dual specificity protein phosphatase 6 (Homo sapiens) (Q16828 whole entry, looked up): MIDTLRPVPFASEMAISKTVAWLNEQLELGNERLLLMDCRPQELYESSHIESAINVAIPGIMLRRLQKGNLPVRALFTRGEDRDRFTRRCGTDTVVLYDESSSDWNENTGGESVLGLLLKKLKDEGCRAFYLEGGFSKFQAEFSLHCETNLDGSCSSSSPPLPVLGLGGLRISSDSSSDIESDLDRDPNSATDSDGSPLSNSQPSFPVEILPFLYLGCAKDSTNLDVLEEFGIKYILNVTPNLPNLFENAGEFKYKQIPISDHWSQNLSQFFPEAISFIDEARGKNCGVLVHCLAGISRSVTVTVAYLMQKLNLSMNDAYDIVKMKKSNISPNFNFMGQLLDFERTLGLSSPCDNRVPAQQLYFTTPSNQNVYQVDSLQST

[6] = molecular target: Voltage-gated potassium channel subunit beta-2 (Rattus norvegicus) (UniProt P62483); test: KvBeta enzyme negative modulators, primary screen, biochemical, NADPH fluorescence (AID 622;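 active = fluorescence slope higher than the sample average by over 3 SD, cut at about -0.22 in these data, passing the limit was not always enough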;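 note: slope of raw intensity against log time taken from 70 to 1610 s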); details: recombinant KvBeta, 4-cyanobenzaldehyde reduction, at 10 µM, stronger effect = higher value
Chain of Voltage-gated potassium channel subunit beta-2 (Rattus norvegicus) (P62483 whole entry, looked up): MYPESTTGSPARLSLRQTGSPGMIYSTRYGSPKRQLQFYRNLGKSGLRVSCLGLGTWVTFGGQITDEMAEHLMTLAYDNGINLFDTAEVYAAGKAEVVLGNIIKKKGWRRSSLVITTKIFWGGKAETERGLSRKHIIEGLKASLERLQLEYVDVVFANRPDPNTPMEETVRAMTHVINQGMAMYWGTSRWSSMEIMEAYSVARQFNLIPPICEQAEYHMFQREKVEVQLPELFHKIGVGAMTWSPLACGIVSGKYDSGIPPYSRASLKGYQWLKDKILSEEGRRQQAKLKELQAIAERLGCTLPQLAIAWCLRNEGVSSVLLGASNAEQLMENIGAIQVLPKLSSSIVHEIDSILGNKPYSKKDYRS

[7] = molecular target: Voltage-gated potassium channel subunit beta-2 (Rattus norvegicus) (UniProt P62483); test: KvBeta positive modulators, primary screen, biochemical, NADPH fluorescence (AID 623;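 active = NADPH fluorescence slope more negative than the mean of all samples by about 3 SD, 99.7% confidence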;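 note: fluorescence intensity change per second fitted from 20 to 320 s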); details: Recombinant KvBeta, NADPH fluorescence decrease slope, 10 min; at 10 µM; stronger effect = lower value
[8] = molecular target: Alpha-2C adrenergic receptor (Homo sapiens) (UniProt P18825); test: modulators of alpha2C/GIRK thallium flux, primary screen, cell-based, HEK293 alpha2C/GIRK1/2 (AID 624;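 active = fluorescence slope after compound addition differing from the mean of all screened samples at 99.7% confidence, in either direction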;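 note: slope of fluorescence ratio to pre-addition baseline per second over 15 to 24 s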); details: thallium flux BTC fluorescence, at 10 µM, actives lie on both sides
Chain of Alpha-2C adrenergic receptor (Homo sapiens) (P18825 whole entry, looked up): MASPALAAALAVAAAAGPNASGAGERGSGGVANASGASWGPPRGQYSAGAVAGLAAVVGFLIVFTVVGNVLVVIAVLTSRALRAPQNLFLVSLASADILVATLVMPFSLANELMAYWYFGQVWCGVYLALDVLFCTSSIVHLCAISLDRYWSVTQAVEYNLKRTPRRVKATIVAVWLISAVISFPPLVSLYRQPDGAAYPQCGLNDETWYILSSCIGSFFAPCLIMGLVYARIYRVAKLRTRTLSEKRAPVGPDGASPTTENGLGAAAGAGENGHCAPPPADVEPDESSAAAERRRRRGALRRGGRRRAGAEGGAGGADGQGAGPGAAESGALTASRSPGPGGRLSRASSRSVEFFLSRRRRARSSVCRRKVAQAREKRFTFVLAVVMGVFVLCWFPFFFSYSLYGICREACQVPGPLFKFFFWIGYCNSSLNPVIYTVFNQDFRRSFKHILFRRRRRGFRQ

[9] = inhibitors of larval lipid processing in zebrafish, primary screen, whole organism, PED6 fluorescence, gall bladder and intestine (AID 686;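 active = a full or partial loss of lipid-probe fluorescence in the fish gall bladder, intestine or both, judged by eye; inactive = no fluorescence loss, or compound toxic to the fish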;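 note: larvae 5 to 7 days old with five fish per well; signal comes from phospholipase A2 cleavage of quenched PED6 carried via bile; overnight exposure to compound and PED6 before scoring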); details: Zebrafish larvae PED6 lipid processing, fluorescence scoring; screened at 20 µM (by protocol)
[10] = inhibitors of Chlamydomonas gravitaxis, primary screen, whole organism, Chlamydomonas reinhardtii, WT vs cilia-less mutant, absorbance, 96-well (AID 463189); details: OD600 absorbance, 2 days, at 10 µM, stronger effect = higher value;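 note: 0% = wild type cc124 cells in DMSO and 100% = ciliumless bld1 mutant cells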
[11] = inhibitors of Sendai virus-induced IRF3 signaling, primary screen, TLR/RLR signaling modifier project, cell-based, Sendai virus stimulus, luciferase, 10K MLSCN set (AID 602276;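 active = inhibition at or above 50% at 10 µM; inactive = inhibition below 50%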;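 note: firefly luciferase from ISG56 promoter only with Renilla not read in this screen; 0% = Sendai virus plus DMSO and 100% = medium plus DMSO without virus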); details: HEK293 RL24 IRF3 luciferase reporter, at 10 µM, stronger effect = higher value
[12] = inhibitors of poly I:C-induced TLR3 signaling, primary screen, cell-based, poly I:C stimulus, luciferase, 10K MLSCN set (AID 602277;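 active = inhibition of the reporter signal at or above 50%; inactive = inhibition below 50%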); details: HEK293-TLR3 RL24 IRF3 luciferase reporter, at 10 µM, stronger effect = higher value
[13] = measured here: cell density z-score
[14] = measured here: nuclear c-Myc green intensity z-score
[15] = measured here: nuclear pErk red intensity z-score, stronger effect = higher value

SMILES | cell count [1] | inhibition [1] | inhibition of aggregation [2] | nuclei count [2] | inhibition [3] | nuclei count [3] | z-score [4, 13] | z-score [4, 14] | z-score [4, 15] | inhibition [5] | fluorescence slope [6] | NADPH fluorescence slope [7] | slope [8] | outcome [9] | inhibition [10] | inhibition [11] | inhibition [12]
O=C(O)CCCCCCC1C(=O)NC(=O)N1CCC(O)C1CCCCC1 (stereo not given) | 579 | -9.7% (inactive) | -6.4% (inactive) | 97.8% | -76.1% (inactive) | 116% | -0.528 | -0.266 | 1.03 | -0.493% (inactive) | -0.507 (inactive) | -5.2e-05 (inactive) | 0.00541 (inactive) | inactive | 1.26% (inactive) | 15.9% (inactive) | 36.2% (inactive)
CCCCCC(=O)N1CC2(CC)CN(C(=O)CCCCC)CC(CC)(C1)C2=O | 548 | 4.4% (inactive) | 26.5% (inactive) | 90% | -77.8% (inactive) | 117% | 0.465 | -0.132 | -0.254 | 7.42% (inactive) | -0.308 (inactive) | -9.9e-07 (inactive) | 0.00431 (inactive) | inactive | 22.6% (inactive) | 3.77% (inactive) | 34.5% (inactive)
CCN(CC)CCN1C(=O)C(=O)/C(=C(/O)c2ccc(OC(C)C)cc2)C1c1ccncc1 (stereo not given) | 529 | -5.6% (inactive) | 3% (inactive) | 116% | -8.2% (inactive) | 104% | -0.653 | -0.46 | -0.356 | -6.48% (inactive) | -0.356 (inactive) | 4.4e-05 (inactive) | 0.00527 (inactive) | inactive | -14% (inactive) | 8.32% (inactive) | 8.84% (inactive)
COC(=O)Nc1nc2ccc(Sc3ccccc3)cc2[nH]1 | 678 | 4.6% (inactive) | 9.4% (inactive) | 103% | -3.1% (inactive) | 76.4% | -0.13 | 0.104 | -0.162 | -5.24% (inactive) | -0.475 (inactive) | -5.5e-05 (inactive) | 0.00514 (inactive) | inactive | -5.89% (inactive) | 43% (inactive) | -12.9% (inactive)
CCOC(=O)/C(C#N)=C1\Nc2ccccc2N=C1N(CC(C)C)CC(C)C | 586 | -7.3% (inactive) | -2.5% (inactive) | 105% | -92.9% (inactive) | 148% | -0.677 | -0.872 | -0.406 | 3.56% (inactive) | -0.524 (inactive) | -3.1e-05 (inactive) | 0.00419 (inactive) | inactive | 1.92% (inactive) | -5.84% (inactive) | -1.84% (inactive)
OCCN1CCN(CCCN2c3ccccc3Sc3ccc(C(F)(F)F)cc32)CC1 | 606 | 2% (inactive) | 4.9% (inactive) | 91.7% | -56.8% (inactive) | 127% | 0.204 | 0.276 | 0.714 | -10.4% (inactive) | -0.544 (inactive) | -5.6e-05 (inactive) | 0.00393 (inactive) | active; no signal in intestine only | -10.6% (inactive) and 145% (active) | 12.2% (inactive) | 58.3% (active)
CC1CNCCN1S(=O)(=O)c1cccc2cnccc12 (stereo not given) | 695 | -8.2% (inactive) | 13% (inactive) | 109% | -58.8% (inactive) | 129% | -0.528 | 0.0835 | -0.173 | 15.3% (inactive) | -0.449 (inactive) | -4.6e-05 (inactive) | 0.00348 (inactive) | inactive | 0.228% (inactive) and 8.92% (inactive) and 17.2% (inactive) | 15.5% (inactive) | 43% (inactive)
Fc1ccc(C2C3=C(Nc4ncnn42)c2ccccc2OC3c2ccncc2)cc1 (stereo not given) | 363 | 1.7% (inactive) | 2.1% (inactive) | 113% | -83.1% (inactive) | 136% | 0.971 | -0.105 | 1.45 | 21.4% (inactive) | -0.41 (inactive) | -0.000137 (inactive) | 0.00729 (inactive) | inactive | -7.08% (inactive) | 17.4% (inactive) | 19.3% (inactive)
CCOc1ccc(CSC(CC(=O)O)C(=O)O)cc1 (stereo not given) | 670 | -12.9% (inactive) | 18.1% (inactive) | 98.8% | -17.6% (inactive) | 137% | -0.325 | -0.101 | 1.94 | -6.86% (inactive) | -0.356 (inactive) | -2.7e-05 (inactive) | 0.00455 (inactive) | inactive | 2.66% (inactive) | 13.1% (inactive) | 29.3% (inactive)
CN1CCC(=C2c3ccccc3C=Cc3ccccc32)CC1 | 599 | -6% (inactive) | -5.2% (inactive) | 104% | -80% (inactive) | 131% | 0.654 | 1.45 | -1.1 | 9.37% (inactive) | -0.438 (inactive) | -6.6e-05 (inactive) | 0.00408 (inactive) | inactive; toxic | 12% (inactive) and 38.6% (inactive) | 18.4% (inactive) | 46.7% (inactive)
CCCCCC(=O)N1CC2(C)CN(C(=O)CCCCC)CC(C)(C1)C2=O | 482 | 3.2% (inactive) | -8.1% (inactive) | 97.5% | -94.9% (inactive) | 101% | 0.798 | 0.672 | 0.65 | 7.42% (inactive) | -0.352 (inactive) | -4.5e-05 (inactive) | 0.00564 (inactive) | inactive | 24% (inactive) | 6.58% (inactive) | 21.5% (inactive)
O=C1N[C@@H](Cc2cnc[nH]2)C(=O)N2CCC[C@@H]12 | 563 | -1.5% (inactive) | 17.2% (inactive) | 95.1% | -32% (inactive) | 119% | -1.25 | 0.0399 | -0.395 | -0.493% (inactive) | -0.516 (inactive) | -4.6e-05 (inactive) | 0.0041 (inactive) | inactive | 10.3% (inactive) | 16.7% (inactive) | 33.3% (inactive)
NC(N)=NS(=O)(=O)c1ccc(N)cc1 | 630 | 0.4% (inactive) | 9.4% (inactive) | 99.7% | -107% (inactive) | 136% | 0.695 | -0.407 | -0.348 | 14.6% (inactive) | -0.497 (inactive) | -7.4e-05 (inactive) | 0.00546 (inactive) | inactive | -2.06% (inactive) | 18.4% (inactive) | 34.4% (inactive)
CN(C)c1ccc(C=NCC2(O)CCOC(C)(C)C2)cc1 (stereo not given) | 470 | -13.2% (inactive) | -13.7% (inactive) | 108% | -145% (inactive) | 144% | -1.86 | -0.94 | 0.52 | 17.5% (inactive) | -0.423 (inactive) | -0.000132 (inactive) | 0.00493 (inactive) | inactive | 7.69% (inactive) | 13% (inactive) | 13.9% (inactive)
COc1cccc(OC)c1C(=O)N1CCN(S(=O)(=O)c2ccc(C)cc2)CC1 | 565 | -7.5% (inactive) | 12.9% (inactive) | 104% | -232% (inactive) | 135% | -0.228 | -1.25 | 0.112 | 5.57% (inactive) | -0.382 (inactive) | 1.3e-06 (inactive) | 0.0062 (inactive) | inactive | -1.26% (inactive) | 5.77% (inactive) | 18% (inactive)
CCN(CC)CCNC(=O)c1cc(Cl)c(N)cc1OC | 552 | -4.5% (inactive) | 5.6% (inactive) | 106% | -17.3% (inactive) | 120% | 0.156 | -0.776 | 0.343 | -0.493% (inactive) | -0.444 (inactive) | 4.3e-05 (inactive) | 0.00461 (inactive) | inactive | 8.75% (inactive) and -3.64% (inactive) | -8.87% (inactive) | 30.5% (inactive)
CC(C[N+](C)(C)C)OC(N)=O (stereo not given) | 492 | 17.2% (inactive) | -16.6% (inactive) | 106% | -25.7% (inactive) | 125% | -0.295 | 0.566 | -0.0176 | 5.42% (inactive) | -0.491 (inactive) | -6.6e-05 (inactive) | 0.00575 (inactive) | inactive | 4.16% (inactive) and 23.3% (inactive) | 14.7% (inactive) | 38.3% (inactive)
CC(=O)OCC(=O)[C@H]1CC[C@H]2[C@@H]3CC=C4C[C@@H](O)CC[C@]4(C)[C@H]3CC[C@]12C | 586 | -9.5% (inactive) | 16.5% (inactive) | 99.7% | -22.1% (inactive) | 128% | 0.459 | 0.562 | -0.353 | 17.3% (inactive) | -0.45 (inactive) | -6.8e-05 (inactive) | 0.00533 (inactive) | inactive | 35% (inactive) | 9.44% (inactive) | 25.1% (inactive)
CC1=NN(c2ccccc2)C(=O)C1 | 619 | -5.9% (inactive) | 2.5% (inactive) | 98% | -82.4% (inactive) | 130% | 0.599 | -0.649 | 1.01 | 9.37% (inactive) | -0.432 (inactive) | 5.3e-06 (inactive) | 0.00466 (inactive) | inactive | 11.5% (inactive) | -68.4% (inactive) | 52% (active)
CC(C)C1Cc2c(C#N)c(N)sc(=S)c2CO1 (stereo not given) | 487 | 4.7% (inactive) | 2.2% (inactive) | 102% | -98.3% (inactive) | 146% | 1.33 | -0.895 | 0.775 | 14% (inactive) | -0.291 (inactive) | 1.2e-05 (inactive) | 0.0021 (inactive) | inactive | 27.2% (inactive) | -3.04% (inactive) | 12.1% (inactive)
